Results on 21 compounds are retold here after PubChem BioAssay.

Values without a mark were called inactive. For part of these data: Results with a measured potency or affinity are listed apart. Calls of active or inactive are those of the source. Unless noted, the rule behind the calls is not given here.

Assay [1] can be described thus: antimalarial activity against Dd2 strain (AID 2302;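 active = growth inhibition above 50% at the single 2 µM test dose, taken to imply half-maximal potency below 2 µM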;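 note: 0% = DMSO untreated growth and 100% = chloroquine plus artemisinin killed control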). The conditions noted are these: P. falciparum Dd2 in RBCs, LDH growth readout, 72 h; at 2 µM; hits give high values.
A short description of assay [2]: HepG2 cytotoxicity, primary screen, cytotoxicity control for P. falciparum antimalarial project, cell-based, ATP luminescence (AID 2303;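 active = inhibition above 50%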;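 note: 0% = DMSO wells and 100% = digitonin-killed cells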). The conditions noted are these: HepG2 viability, 24-48 h, at 10 µM, hits give high values.
In assay [3] the target is L-lactate dehydrogenase (Plasmodium falciparum (isolate CDC / Honduras)) (UniProt Q27743). Description: PfLDH activity inhibition – cell lysate, 3D7 strain, counter-screen for P. falciparum growth inhibition project (AID 2304).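 Note: 0% = vehicle and 100% = reference inhibitor.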 The conditions noted are these: P. falciparum 3D7 crude extract, LDH APAD/NBT absorbance; at 2 µM; hits give high values. Background: A counterscreen serves to expose hits that act by an unwanted route or on another target.
Sequence of L-lactate dehydrogenase (Plasmodium falciparum (isolate CDC / Honduras)) (Q27743 whole entry, looked up): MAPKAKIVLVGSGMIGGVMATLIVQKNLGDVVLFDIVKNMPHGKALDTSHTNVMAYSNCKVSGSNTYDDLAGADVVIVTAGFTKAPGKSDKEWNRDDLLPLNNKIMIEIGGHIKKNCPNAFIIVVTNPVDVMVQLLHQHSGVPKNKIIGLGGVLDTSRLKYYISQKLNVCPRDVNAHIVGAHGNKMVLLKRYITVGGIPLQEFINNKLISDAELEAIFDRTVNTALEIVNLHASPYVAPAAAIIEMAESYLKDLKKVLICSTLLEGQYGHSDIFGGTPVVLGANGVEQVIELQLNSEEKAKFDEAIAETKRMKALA

The nature of assay [4]: inhibition of 3D7 malaria parasite growth – strain 3D7 (AID 2306).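 Note: 0% = DMSO wells and 100% = chloroquine plus artemisinin control wells.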 The conditions noted are these: P. falciparum 3D7 erythrocytic growth, LDH absorbance, 72 h; at 2 µM; hits give high values.
For assay [5], the target named is Calcium-dependent protein kinase 1 (Plasmodium falciparum (isolate 3D7)) (UniProt P62344). Description: PfCDPK1 kinase inhibitors, biochemical, TCAMS library (AID 1159585; cut-off not given, nearly all actives have IC50 up to about 0.98 µM;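 note: inhibitors leave more ATP so luminescence rises with inhibition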). The conditions noted are these: recombinant PfCDPK1, Kinase-Glo ATP depletion luminescence. A general note: Kinase-Glo reads ATP consumption through a luciferase reaction.
Sequence of Calcium-dependent protein kinase 1 (Plasmodium falciparum (isolate 3D7)) (P62344 whole entry, looked up): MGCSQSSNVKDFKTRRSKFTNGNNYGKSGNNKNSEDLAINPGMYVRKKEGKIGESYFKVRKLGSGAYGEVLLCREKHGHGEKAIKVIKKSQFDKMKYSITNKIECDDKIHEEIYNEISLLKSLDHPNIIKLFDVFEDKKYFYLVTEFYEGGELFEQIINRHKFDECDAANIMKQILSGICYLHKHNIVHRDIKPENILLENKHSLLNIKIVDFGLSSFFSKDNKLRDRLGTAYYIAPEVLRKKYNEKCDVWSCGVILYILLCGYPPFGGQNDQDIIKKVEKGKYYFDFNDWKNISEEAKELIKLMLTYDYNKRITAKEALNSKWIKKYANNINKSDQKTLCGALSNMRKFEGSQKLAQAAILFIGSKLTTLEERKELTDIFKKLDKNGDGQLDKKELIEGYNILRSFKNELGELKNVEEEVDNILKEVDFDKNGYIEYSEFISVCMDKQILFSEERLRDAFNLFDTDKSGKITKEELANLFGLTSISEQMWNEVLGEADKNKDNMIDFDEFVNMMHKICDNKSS
For assay [6], the target named is Plasmodium falciparum protein kinase 6 (PK6, PF3D7_1337100) (UniProt Q8IDW1). Nature of the assay: PfPK6 kinase inhibitors, biochemical, TCAMS library (AID 1159586). The conditions noted are these: recombinant PfPK6, Kinase-Glo ATP depletion luminescence.
Sequence of Plasmodium falciparum protein kinase 6 (PK6, PF3D7_1337100) (Q8IDW1 1-305): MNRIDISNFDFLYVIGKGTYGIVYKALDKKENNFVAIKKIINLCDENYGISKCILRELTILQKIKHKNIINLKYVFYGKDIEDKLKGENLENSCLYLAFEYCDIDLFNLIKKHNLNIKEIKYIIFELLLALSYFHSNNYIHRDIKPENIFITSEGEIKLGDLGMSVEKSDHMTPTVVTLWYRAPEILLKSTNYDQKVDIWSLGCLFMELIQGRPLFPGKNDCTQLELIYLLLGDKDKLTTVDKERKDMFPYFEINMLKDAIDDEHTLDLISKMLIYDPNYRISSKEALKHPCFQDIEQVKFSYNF
In assay [7] the target is Protein kinase 7 (PK7), Plasmodium falciparum 3D7 (PF3D7_0213400) (UniProt Q7YTF7). Nature of the assay: inhibition of Plasmodium PK7 catalytic activity – biochemical, TCAMS antimalarial set, Kinase-Glo luminescence (AID 1159587). The conditions noted are these: recombinant PfPK7, Kinase-Glo ATP depletion luminescence.
Sequence of Protein kinase 7 (PK7), Plasmodium falciparum 3D7 (PF3D7_0213400) (Q7YTF7 1-343): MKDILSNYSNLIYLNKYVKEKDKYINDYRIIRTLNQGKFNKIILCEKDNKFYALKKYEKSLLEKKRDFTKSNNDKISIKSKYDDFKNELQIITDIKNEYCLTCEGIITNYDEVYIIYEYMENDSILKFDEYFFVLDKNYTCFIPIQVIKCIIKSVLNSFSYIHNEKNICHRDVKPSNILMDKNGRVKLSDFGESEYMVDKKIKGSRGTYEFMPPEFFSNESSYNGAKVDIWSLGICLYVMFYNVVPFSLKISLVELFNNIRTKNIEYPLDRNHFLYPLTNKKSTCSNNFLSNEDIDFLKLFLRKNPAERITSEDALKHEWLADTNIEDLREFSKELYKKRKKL
The target of assay [8] is Calcium-dependent protein kinase 4 (Plasmodium falciparum (isolate 3D7)) (UniProt Q8IBS5). Description: PfCDPK4 kinase inhibitors, biochemical, TCAMS library (AID 1159588; cut-off not given, nearly all actives have IC50 up to about 0.91 µM). The conditions noted are these: recombinant PfCDPK4, Kinase-Glo ATP depletion luminescence.
Sequence of Calcium-dependent protein kinase 4 (Plasmodium falciparum (isolate 3D7)) (Q8IBS5 whole entry, looked up): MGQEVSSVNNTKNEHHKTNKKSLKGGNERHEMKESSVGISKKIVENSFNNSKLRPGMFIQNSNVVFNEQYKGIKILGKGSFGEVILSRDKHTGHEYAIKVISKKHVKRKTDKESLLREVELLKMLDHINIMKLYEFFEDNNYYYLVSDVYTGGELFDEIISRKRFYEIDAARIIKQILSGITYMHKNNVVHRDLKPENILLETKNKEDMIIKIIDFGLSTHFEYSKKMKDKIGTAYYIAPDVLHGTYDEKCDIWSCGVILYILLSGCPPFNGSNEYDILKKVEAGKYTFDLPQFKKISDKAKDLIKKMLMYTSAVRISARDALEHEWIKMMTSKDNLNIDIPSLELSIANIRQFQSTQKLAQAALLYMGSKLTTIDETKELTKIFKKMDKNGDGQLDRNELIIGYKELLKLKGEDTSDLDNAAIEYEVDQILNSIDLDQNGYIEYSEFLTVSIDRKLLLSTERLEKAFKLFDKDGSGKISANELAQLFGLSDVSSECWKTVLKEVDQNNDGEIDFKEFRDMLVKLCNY

As to `Cc1cccc(C)c1CNc1nc(N2CCOCC2)cc2c(C)c(C)[nH]c12`, the growth inhibition in assay [1] is 64% (active); in assay [4], 92% (active). Also, the figures for the inhibition in assay [2] and in assay [3] were 51% (active) and -4%, respectively. Moreover, the outcome in assay [5], in assay [6], in assay [7] and in assay [8] was inactive.
`Oc1ccc(CCNCCCCCCNCCc2ccc(Br)cc2)cc1O`: the growth inhibition is 5% in assay [1] and 99% (active) in assay [4]. Moreover, the inhibition in assay [2] was 2%; in assay [3] it was -2%. Also, the outcome in assay [5], in assay [6], in assay [7] and in assay [8] was inactive.
On to `COc1ccc(NC(=O)/C=C/c2ccc(Cl)c(Cl)c2)cc1N1CCN(C)CC1`, for which the growth inhibition in assay [1] is 20%; in assay [4], 90% (active). For the same compound, the values for the inhibition in assay [2] and in assay [3] were 23% and -3%, respectively. The result in assay [5], in assay [6], in assay [7] and in assay [8] was inactive.
Consider `CCOc1cc(C(=O)N[C@@H](Cc2ccccc2)[C@H](O)CNCc2cc(OC)cc(OC)c2)cc(N2CCCS2(=O)=O)c1`, for which the growth inhibition is 66% (active) in assay [1] and 94% (active) in assay [4]. In addition, the inhibition in assay [2] was -5%; in assay [3], 0%. Besides, the outcome in assay [5], in assay [6], in assay [7] and in assay [8] was inactive.
For `N#Cc1ccc2c(c1)CCN(CCC1CCC(NC(=O)c3cc4ccc(Br)cc4[nH]3)CC1)C2` (stereo not drawn), the results for the growth inhibition in assay [1] and in assay [4] were 17% and 103% (active), respectively. For the same compound, the figures for the inhibition in assay [2] and in assay [3] were 12% and -13%, respectively. In addition, the outcome in assay [5], in assay [6], in assay [7] and in assay [8] was inactive.
For the compound `CCC1(C)N=C(N)N=C(N)N1c1ccccc1` (stereo not drawn), the growth inhibition in assay [1] is -2%; in assay [4] it was 98% (active). Besides, the values for the inhibition in assay [2] and in assay [3] were 6% and 0%, respectively. In addition, the result in assay [5], in assay [6], in assay [7] and in assay [8] was inactive.
For the compound `CCCN(CCC)C(=O)c1cc(C(=O)N[C@@H](Cc2ccccc2)[C@H](O)CNC(C)(C)c2cccc(OC)c2)cc(N2CCCCS2(=O)=O)c1`, the values for the growth inhibition in assay [1] and in assay [4] were 74% (active) and 99% (active), respectively. Besides, the inhibition in assay [2] was 16%; in assay [3], -3%. Further, the outcome in assay [5], in assay [6], in assay [7] and in assay [8] was inactive.
Consider `Cn1c2ccccc2c2c3ccccc3c(CNC(CO)(CO)CO)cc21`, for which the growth inhibition was 78% (active) in assay [1] and 96% (active) in assay [4]. The inhibition in assay [2] is 67% (active); in assay [3], -1%. In addition, the outcome in assay [5], in assay [6], in assay [7] and in assay [8] was inactive.
Regarding `CN(CCN)Cc1ccc(-c2ccc(-c3nc4ccc(C(F)(F)F)cc4[nH]3)s2)cc1`, the growth inhibition in assay [1] and in assay [4] was 98% (active) throughout. Further, the figures for the inhibition in assay [2] and in assay [3] were 37% and 2%, respectively. The result in assay [5], in assay [6], in assay [7] and in assay [8] was inactive.
For `N#Cc1ccc(-c2ccc(C(=O)NCCCCN3CCC(c4cn(CCO)c5ccccc45)CC3)cc2)cc1`, the growth inhibition was 43% in assay [1] and 93% (active) in assay [4]. For the same compound, the figures for the inhibition in assay [2] and in assay [3] were 23% and 4%, respectively. For the same compound, the result in assay [5], in assay [6], in assay [7] and in assay [8] was inactive.
As to `COc1ccc2nccc([C@@H](O)CN3CCC(NCc4cc5ccccc5cn4)CC3)c2n1`, the values for the growth inhibition in assay [1] and in assay [4] were 14% and 93% (active), respectively. Moreover, the inhibition in assay [2] is 3%; in assay [3] it was -2%. The result in assay [5], in assay [6], in assay [7] and in assay [8] was inactive.
On to `CC[C@H](C)CNC(=O)c1cncc(-c2ccc(CNCC3CNCCCO3)cc2)c1` (stereo partly drawn), for which the growth inhibition in assay [1] is -2%; in assay [4], 100% (active). The inhibition in assay [2] was -5%; in assay [3], -1%. Further, the result in assay [5], in assay [6], in assay [7] and in assay [8] was inactive.
For the compound `Clc1nc(Cl)c2c(ccn2Cc2ccccc2)n1`, the values for the growth inhibition in assay [1] and in assay [4] were 61% (active) and 100% (active), respectively. Moreover, the results for the inhibition in assay [2] and in assay [3] were -14% and -11%, respectively. Also, the result in assay [5], in assay [6], in assay [7] and in assay [8] was inactive.
`CC(C)(C)c1ccc(N2C(N)=NC(N)=NC2(C)C)cc1Cl`: the growth inhibition was 3% in assay [1] and 94% (active) in assay [4]. For the same compound, the inhibition in assay [2] is 51% (active); in assay [3], -5%. Further, the result in assay [5], in assay [6], in assay [7] and in assay [8] was inactive.
On to `COc1ccc2nccc([C@@H](O)CN3CCC(NCc4nc5c(OCc6ccccc6)cccc5[nH]4)CC3)c2c1`, for which the results for the growth inhibition in assay [1] and in assay [4] were 34% and 101% (active), respectively. The inhibition was 6% in assay [2] and 3% in assay [3]. Also, the result in assay [5], in assay [6], in assay [7] and in assay [8] was inactive.
In the case of `CCN(CC)CCN(Cc1ccc(-c2ccc(Cl)s2)cc1)C(=O)Cn1c(CCc2cccc(F)c2F)nc(=O)c2ccccc21`, the growth inhibition is 27% in assay [1] and 96% (active) in assay [4]. For the same compound, the inhibition in assay [2] is 24%; in assay [3] it was -4%. Further, the result in assay [5], in assay [6], in assay [7] and in assay [8] was inactive.
For the compound `COc1ccc(CNC2CCN(C)CC2)cc1-c1ccc(S(=O)(=O)NCc2cccnc2)s1`, the growth inhibition was 3% in assay [1] and 100% (active) in assay [4]. The inhibition in assay [2] is 10%; in assay [3], -4%. The result in assay [5], in assay [6], in assay [7] and in assay [8] was inactive.
On to `COc1cc(CC2c3cc(O)c(Cl)cc3CCN2C)c(OC)cc1C` (stereo not drawn), for which the figures for the growth inhibition in assay [1] and in assay [4] were 88% (active) and 99% (active), respectively. Further, the figures for the inhibition in assay [2] and in assay [3] were 10% and 0%, respectively. The outcome in assay [5], in assay [6], in assay [7] and in assay [8] was inactive.
As for `CC(C)CC(=O)Nc1cc(=O)[nH]c2nc(-c3ccccc3)nn12`, the growth inhibition in assay [1] was 85% (active); in assay [4] it was 89% (active). The inhibition in assay [2] and in assay [3] was -6% throughout. For the same compound, the result in assay [5], in assay [6], in assay [7] and in assay [8] was inactive.
Turning to `COc1ccc(CN2CCCC(Nc3ccc(F)c(F)c3)C2)c(O)c1` (stereo not drawn), the growth inhibition in assay [1] is 83% (active); in assay [4], 95% (active). Further, the inhibition was 14% in assay [2] and 3% in assay [3]. Also, the result in assay [5], in assay [6], in assay [7] and in assay [8] was inactive.
Regarding `COc1cccc(CC(=O)N2CCC(n3c(C)nc4ccc(F)cc43)CC2)c1`, the growth inhibition in assay [1] is 99% (active); in assay [4] it was 100% (active). The inhibition in assay [2] was -8%; in assay [3], -3%. For the same compound, the outcome in assay [5], in assay [6], in assay [7] and in assay [8] was inactive.

The term inhibition denotes the relative decrease from the control value, in per cent.
